From PubChem BioAssay AID463254 (National Center for Advancing Translational Sciences (NCATS), 2010)
In all, about 330,000 compounds went through this assay and about 40 (0.01%) were called active. Only a selection was taken, and actives are over-represented in it overall. A number with no mark means an inactive call. Calls follow the shape of the dose curve; as a rule, active = well fitted inhibition curve with a large enough effect; inconclusive = small, poorly fitted or top-dose-only effect, or effect the other way; inactive = flat fitted curve, though single readings scatter.

Target: Ubiquitin carboxyl-terminal hydrolase 2 (Homo sapiens) (UniProt O75604)
Sequence (O75604 whole entry, looked up): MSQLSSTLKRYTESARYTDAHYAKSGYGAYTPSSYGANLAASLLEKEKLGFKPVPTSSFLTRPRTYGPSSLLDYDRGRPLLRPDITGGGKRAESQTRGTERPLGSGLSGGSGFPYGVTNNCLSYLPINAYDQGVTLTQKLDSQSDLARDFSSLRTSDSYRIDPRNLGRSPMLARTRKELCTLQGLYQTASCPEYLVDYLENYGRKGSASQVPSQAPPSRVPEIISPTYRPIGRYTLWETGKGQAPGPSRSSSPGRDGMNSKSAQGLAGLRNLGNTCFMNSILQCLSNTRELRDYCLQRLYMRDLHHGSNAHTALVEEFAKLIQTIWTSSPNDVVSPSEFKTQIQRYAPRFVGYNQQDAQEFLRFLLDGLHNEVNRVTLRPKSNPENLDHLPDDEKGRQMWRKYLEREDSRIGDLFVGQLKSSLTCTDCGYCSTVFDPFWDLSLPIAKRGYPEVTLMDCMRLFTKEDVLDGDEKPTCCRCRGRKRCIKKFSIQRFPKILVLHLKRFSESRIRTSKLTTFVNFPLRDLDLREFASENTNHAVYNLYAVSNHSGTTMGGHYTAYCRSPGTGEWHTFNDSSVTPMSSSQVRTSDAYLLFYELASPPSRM
Experiment: qHTS Assay for Inhibitors of Ubiquitin-specific Protease USP2a Using CHOP2 as the Reporter;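 as to activity change, negative = inhibition: plate controls were DMSO wells for no effect and full inhibition by NEM control for full effect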
Details: USP2 core, Ub-CHOP2 coupled fluorogenic reporter, 485/531; series mostly up to 38.3 µM; activity change, negative = inhibition: at the top concentration
Summary of the method: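 USP2 core (10nM final) preincubated 30min RT with compound in 20mM Tris-HCl pH 8.0, 2mM CaCl2, 2mM beta-mercaptoethanol, 0.05% CHAPS; 25nM Ub-CHOP2 plus 25nM reporter substrate added, fluorescence (Ex485/Em531) read after 60min.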
Potency is read from the fitted curve at half-maximal effect.

| Structure (SMILES) | Potency | activity change, negative = inhibition |
| --- | --- | --- |
| COc1ccccc1/C=C/CN1CCC(CO)(Cc2ccccc2)CC1 | – | 1.37% |
| CC(c1ccco1)N(C(=O)Nc1ccccc1)C1CCCCC1 (stereo unspecified) | – | 8.49% |
| C[C@@]12C(=O)N(c3cccc(Br)c3)C(=O)N1[C@H](c1ccc(Cl)cc1)[C@@H]1C(=O)N(C3CCCCC3)C(=O)[C@@H]12 | – | 3.37% |
| CCOc1ccc(NC(=O)CCNC(=O)c2ccc(Br)cc2)cc1 | – | 1.18% |
| Cc1ccc(CNC(=O)Cn2c(=O)c3sccc3n(Cc3cccc([N+](=O)[O-])c3)c2=O)cc1 | – | -0.534% |
| C#CCOCCOCCOCCNc1nc(N2CCN(C(=O)C([C@@H](C)O)n3cc([C@@H](N)CCCCN)nn3)CC2)nc(N2CCN(C(=O)[C@H](CCCCN)n3cc(CN)nn3)CC2)n1 (stereo partly specified) | – | 3.74% |
| CCOC(=O)c1cc(-c2ccc(Cl)s2)nc2c1c(C)nn2C | – | 1.07% |
| C/C(=N\NC(=O)NC1CCCCC1)c1ccc(OC(F)F)cc1OC(F)F | – | -1.05% |
| CCCC(C)C(=O)NCc1ccncc1 (stereo unspecified) | – | -0.731% |
| COc1ccc(NC(=O)CN(C)C(=O)c2cccc(S(=O)(=O)N3CCN(c4ccccc4)CC3)c2)cc1 | – | -0.433% |
| COc1cc(OC)cc(C(=O)N[C@H](C(=O)OCC(=O)NC(C)c2ccccc2)C(C)C)c1 (stereo partly specified) | – | 0.189% |
| COc1cc(C)c(S(=O)(=O)N2CCOCC2)c(C)c1C | – | -0.633% |
| N#CCC(=O)Nc1ccc(C(=O)OCC(=O)Nc2sc3c(c2C#N)CCCC3)cc1 | – | 0.193% |
| CCC(C)[C@@H](C(=O)N1CCNCC1)n1cc(CCCCN)nn1 (stereo partly specified) | – | 1.67% |
| CS(=O)(=O)c1ccc(-c2nnn(CC(=O)Nc3ccc4c(c3)OCCO4)n2)cc1 | – | -0.705% |
| CN1C2CCC1/C(=C\c1ccccc1Cl)C(=O)/C2=C\c1ccccc1Cl | – | 0.535% |
| Cc1nc(SC(C)C)[nH]c(=O)c1Cc1ccccc1 | – | -0.906% |
| CCCCOC(=O)c1ccc(NC(c2ccc(C)cc2)P(=O)(OC)OC)cc1 (stereo unspecified) | – | -2.2% |
| O=C(NC(=S)Nc1cccc(-c2ccc(CO)o2)c1)c1cccs1 | – | -0.762% |
| Cc1cc(NS(=O)(=O)c2ccc(NC(=O)c3cccnc3)cc2)nc(C)n1 | – | 0.463% |
| O=C(Nc1cccc(Cl)c1)c1cncn1-c1ccc(F)cc1 | – | -13.3% |
| Cc1c(-c2nn(C)c(=O)c3ccccc23)oc2ccc(F)cc2c1=O | – | 0.493% |
| COC(c1ccccc1)(c1ccccc1)C(Oc1nc(C)cc(C)n1)C(=O)O (stereo unspecified) | – | -0.435% |

| Structure (SMILES) | Potency | activity change, negative = inhibition |
| --- | --- | --- |
| Cc1ccc(N(Cc2cc(=O)[nH]c3ccccc23)C(=O)CCl)cc1 | – | -0.609% |
| COc1cccc(CNS(=O)(=O)c2csc(C(N)=O)c2)c1 | – | 3.56% |
| COc1cccc(-c2nnc(NC(=O)c3ccc(S(=O)(=O)N(CC(C)C)CC(C)C)cc3)o2)c1 | – | 0.575% |
| COC(=O)c1ccc(COc2ccc(/C=C/C(=O)c3ccc(OC)c(CSCC(=O)O)c3)cc2OC)cc1 | 10 µM (active) | – |
| C#CCOCCOCCOCCNc1nc(N2CCN(C(=O)CCCCCCCCCCNC(=O)[C@H](CCCCN)n3cc(C)nn3)CC2)nc(N2CCN(C(=O)CCCCCCCCCCNC(=O)[C@H](CO)n3cc(CCCSC)nn3)CC2)n1 | – | -8.88% |
| C#CCOCCOCCOCCNc1nc(N2CCN(C(=O)CCCCCCCCCCNC(=O)Cn3cc(CCCCCN)nn3)CC2)nc(N2CCN(C(=O)CCCCCCCCCCNC(=O)[C@H](CO)n3cc(CCCSC)nn3)CC2)n1 | – | -26.9% |
| O=C(Oc1ccc([N+](=O)[O-])cc1)c1ccc(Cl)c(S(=O)(=O)N2CCCCC2)c1 | – | 1.28% |
| Cc1cc(NC(=O)CN2CCCCC2C)nc2c1c(=O)oc1ccccc12 (stereo unspecified) | – | 3.13% |
| Cc1cc(C)c(S(=O)(=O)N2CCOCC2)cc1C | – | 1.87% |
| Cc1cc(-c2n[nH]c(=S)n2/N=C/C(Br)=C/c2ccccc2)n[nH]1 | – | 0.983% |
| Cc1sc(NC(=O)C2C3CCC(O3)C2C(=O)O)c(C(=O)OC(C)C)c1-c1ccc(Cl)cc1 (stereo unspecified) | – | -5.15% |
| Cc1ccc(C)c(CSc2nc(-c3ccco3)nc3c2c(=O)n(C)c(=O)n3C)c1 | – | -0.717% |
| O=C(Cc1csc(Nc2nc(=S)[nH]c3ccccc23)n1)NCCCN1CCN(c2cccc(Cl)c2)CC1 | – | 1.93% |
| CCCCCN(C(=O)CCC(=O)OCC(=O)NCc1ccc(OC)cc1)c1c(N)n(CCCC)c(=O)[nH]c1=O | – | 0.688% |
| O=C(Nc1cc(N2CCOCC2)ncn1)NC1(C(F)(F)F)Oc2ccc(Cl)cc2O1 (stereo unspecified) | – | -0.0506% |
| CN(C)CCCNc1c2c(c(C#N)c3nc4ccccc4n13)CCC2 | – | 0.168% |
| Cn1nnnc1NCc1ccc(Cl)c(Cl)c1 | – | 3.73% |
| O=C(NNS(=O)(=O)c1ccc(F)cc1)c1cnccn1 | – | 2.02% |
| COc1ccc(Cl)cc1N(CC(=O)N1CCCCC1)S(C)(=O)=O | – | 0.482% |
| CC1CCc2c(nc3ncnn3c2Nc2ccc(OC(F)(F)F)cc2)C1 (stereo unspecified) | – | 1.22% |
| Cn1c(=O)c2cc(S(=O)(=O)NCCC(=O)Nc3ccc(F)cc3F)ccc2n(C)c1=O | – | 4.64% |
| COc1cc(N/C=C2\CC(=O)NC(C)=C2C#N)cc(OC)c1OC | – | -0.207% |
| COC(=O)c1cccc([N+](=O)[O-])c1CS(=O)(=O)c1ccc(C)cc1 | – | 3.14% |
